Measured values reported in PubChem BioAssay AID651813 (National Center for Advancing Translational Sciences (NCATS), 2012).
The whole screen tested about 2,100 compounds, of which about 1,100 (52%) were called active. About 27% were inconclusive and are not listed. The set was probably picked from earlier hits. Some of the results follow. Unmarked numbers belong to inactive results. Calls follow the shape of the dose curve; as a rule, active = well fitted inhibition curve with a large enough effect; inconclusive = small, poorly fitted or top-dose-only effect; inactive = no such curve, though single readings can be large or run the other way.

target: DNA dC->dU-editing enzyme APOBEC-3G (Homo sapiens) (UniProt Q9HC16); assay: qHTS for inhibitors of Vif-A3G interactions: Cherry picks counterscreen; settings: HeLa A3G-eYFP + Vif (tagged APOBEC3G with the HIV-1 protein that degrades it), eYFP fluorescence, 24 h;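 also: hits raise yellow fluorescence by blocking Vif-driven A3G-eYFP degradation; nearly all actives have a fitted effect of over 70% in size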;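 as to max response: max response given as percent of control signal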
Sequence (Q9HC16 whole entry, looked up): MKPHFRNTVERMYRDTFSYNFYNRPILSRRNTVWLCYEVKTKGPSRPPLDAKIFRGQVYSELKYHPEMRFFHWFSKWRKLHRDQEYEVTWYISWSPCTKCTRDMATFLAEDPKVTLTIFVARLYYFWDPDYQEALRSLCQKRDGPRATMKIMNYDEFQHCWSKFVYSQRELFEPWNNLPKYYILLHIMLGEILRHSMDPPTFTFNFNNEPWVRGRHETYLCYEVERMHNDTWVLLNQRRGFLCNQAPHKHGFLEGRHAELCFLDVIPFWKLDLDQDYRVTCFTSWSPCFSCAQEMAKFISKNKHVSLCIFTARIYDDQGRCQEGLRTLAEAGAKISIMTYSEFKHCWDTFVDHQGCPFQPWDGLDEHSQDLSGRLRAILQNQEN
Method in brief: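 Readout is eYFP fluorescence (488 nm excitation, 500-530 nm emission) measured on Acumen Explorer after 24 h compound exposure, several concentrations, at 37 deg C. Cells: HeLa stably co-expressing Vif and C-terminally eYFP-tagged A3G; MG132 positive control.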
Potency is read from the fitted curve at half-maximal effect.

Row | SMILES | Potency | max response [%]
1 | Cc1cc(NC(=O)/C(C#N)=C/c2ccc(-c3ccc(SC(F)F)cc3)o2)n(-c2ccccc2)n1 | 4.61 µM (active) | 
2 | NC(=S)N/N=C/c1cccc(O)c1O |  | 3.32
3 | O=c1oc2cc(O)ccc2cc1-c1nc(-c2ccc(Cl)c(Cl)c2)cs1 | 1.16 µM (active) | 
4 | COc1cccc(-c2ccc3c(N)c(C(=O)c4ccc(Cl)cc4)sc3n2)c1 | 20.6 µM (active) | 
5 | C=C(C(=O)c1ccccc1)C(C(=C)C(=O)c1ccccc1)c1ccc(OC)cc1 | 9.94 µM (active) | 
6 | COc1ccc(/C=C2\CN(Cc3ccccc3)C/C(=C\c3ccc(OC)c(O)c3)C2=O)cc1O | 6.27 µM (active) | 
7 | COc1ccc(C2=NOC(C(=O)NCc3cccs3)C2)cc1OC (stereo unspecified) | 7.9 µM (active) | 
8 | NC(=O)CSc1nc2c(sc3ccccc32)c(=O)n1CCCC(=O)NCC1CCCO1 (stereo unspecified) |  | -5.1
9 | Cc1cc(C)c2nccc(/C=C/c3ccc(N(C)C)cc3)c2c1 | 11.6 µM (active) | 
10 | N#C/C(=C/c1ccc(O)c(O)c1)c1nc2ccccc2[nH]1 | 3.14 µM (active) | 
11 | CC(=O)c1cc2c(cc1NS(=O)(=O)c1ccc(C)cc1)OCCO2 | 12.5 µM (active) | 
12 | COc1ccc2oc(=O)c(-c3nc4ccccc4o3)cc2c1 | 10.3 µM (active) | 
13 | Cc1cc(N2CCCC2)ccc1/C=C1/C(=O)N(C)C(=S)N1C |  | 40
14 | COc1ccc(NS(=O)(=O)c2cc(NC(=O)c3ccc(=O)[nH]c3)ccc2N2CCCC2)cc1 | 5.59 µM (active) | 
15 | C(=C\c1c[nH]c2ccccc12)/c1ccc2ccccc2n1 | 16.4 µM (active) | 
16 | COc1ccccc1N1N=C(c2ccc([N+](=O)[O-])cc2)CC1c1ccccc1 (stereo unspecified) | 1.25 µM (active) | 
17 | CCOC(=O)c1csc(NC(=O)c2cc(-c3ccccn3)nc3ccccc23)n1 |  | -7.52
18 | O=C1NC(c2ccc(Br)cc2)Nc2ccccc21 (stereo unspecified) | 17.7 µM (active) | 
19 | CCOc1ccccc1C1NC(=O)c2ccccc2N1 (stereo unspecified) | 2.5 µM (active) | 

Row | SMILES | Potency | max response [%]
20 | Cc1cc2nc3s/c(=C/c4ccc(-c5ccccc5C(=O)O)o4)c(=O)n3c2cc1C | 23.1 µM (active) | 
21 | COc1ccc(C2C(C#N)=C(N)Oc3c2ccc2cccnc32)cc1OC (stereo unspecified) | 1.77 µM (active) | 
22 | COc1cc(OC)cc(C(=O)N/N=C/c2ccc(OC)c(COc3ccc4ccccc4c3)c2)c1 | 15.8 µM (active) | 
23 | COc1ccc(C)cc1NCc1cc(=O)oc2cc(-c3ccccc3)c(O)cc12 |  | -4.57
24 | Cn1cccc1/C=C1\CC(C(C)(C)C)C/C(=C\c2cccn2C)C1=O (stereo unspecified) | 8.2 µM (active) | 
25 | CCc1ccc(/C=N/NC(=O)c2cc(-c3ccncc3)nc3ccccc23)s1 | 3.53 µM (active) | 
26 | Cc1c(N2C(=O)/C(=C/c3ccc(N(C)C)cc3)N(C)C2=S)c(=O)n(-c2ccccc2)n1C | 20.6 µM (active) | 
27 | CCOC(=O)CCc1ccc(NC(=O)/C=C/c2ccc([N+](=O)[O-])o2)cc1 | 11.6 µM (active) | 
28 | CCOc1ccc(NC(=O)/C(C#N)=C/c2ccc(N3CCCC3)c(C)c2)cc1 | 2.06 µM (active) | 
29 | N#CC1=C(N)Oc2cc(N)ccc2C1c1ccccc1 (stereo unspecified) | 15.8 µM (active) | 
30 | COc1ccc(NC(=O)C2(C)Cc3c(-c4cccc(C(N)=O)c4)ccnc3O2)cc1 (stereo unspecified) | 4.44 µM (active) | 
31 | CCOC(=O)N1CCN(C(=O)c2[nH]c(C(F)(F)F)nc2-c2ccccc2)CC1 | 15.8 µM (active) | 
32 | CCOC(=O)Cc1csc(NC(=O)c2sc3nc4c(C)cc(C)cc4cc3c2N)n1 | 20.6 µM (active) | 
33 | O=C(Nc1cc(=O)[nH]c(=O)[nH]1)c1cc(Cl)ccc1Cl | 3.14 µM (active) | 
34 | N#Cc1c(C(F)(F)F)cc(-c2cccs2)nc1SCC(=O)Nc1cccc(Cl)c1 |  | -23.7
35 | CCCOc1ccc2cc(C(=O)NCc3ccccc3)c(=O)oc2c1 |  | -5.24
36 | CC(=O)Nc1ccc(S(=O)(=O)Nc2nc3ccccc3nc2Nc2ccc3ccccc3c2)cc1 |  | -17.6
37 | COc1ccc(/C=N/NC(=O)c2cc3c(OC)ccc(OC)c3[nH]2)cc1O | 4.44 µM (active) | 
38 | CN1C(=S)N(c2cccnc2)C(=O)/C1=C\c1ccc(N(C)C)cc1 | 11.2 µM (active) | 

Row | SMILES | Potency | max response [%]
39 | CCC(=Nc1ccccc1O)C1=C(O)CC(c2ccccc2)CC1=O (stereo unspecified) |  | 16.4
40 | C=CCSc1nc2ccccc2n1C(=O)/C=C/c1cc(OC)c(OC)c(OC)c1 | 8.86 µM (active) | 
41 | N#Cc1ccc(-c2cccs2)nc1SCc1c(F)cccc1Cl | 1.84 µM (active) | 
42 | CC1(C(=O)NCc2ccco2)Cc2c(-c3cccc(C(N)=O)c3)ccnc2O1 (stereo unspecified) | 7.04 µM (active) | 
43 | COCCNC(=S)N/N=C(\C)c1ccccc1O |  | 6.88
44 | Cc1c(/C=N\NC(=O)c2cc3ccccc3o2)c2ccccc2n1C | 3.96 µM (active) | 
45 | CN(C)c1ccc(/C=C/c2ccnc3ccccc23)cc1 | 20.6 µM (active) | 
46 | CCOC(=O)c1ccc(NC(=O)CSc2nc(-c3ccc(OC)cc3)cc(C(F)(F)F)c2C#N)cc1 | 23.1 µM (active) | 
47 | CN1C(=O)/C(=C\c2ccc(N(C)C)cc2)OC1=S | 2.8 µM (active) | 
48 | CCOc1cc(C(=O)NN=C2CCCC2)cc(OCC)c1OCC |  | -1.27
49 | CCC(=O)OCc1cnc(C)c2oc(=O)c(C(=O)Nc3ccccc3C(F)(F)F)cc12 |  | -2.09
50 | CN1C2=CC=CC=CC2=[N+](C)C12C([N+](=O)[O-])=CC(=[N+]([O-])[O-])C=C2[N+](=O)[O-] (stereo unspecified) |  | -21
51 | COc1ccc(C(=O)NC2CCCc3ccccc32)cc1[N+](=O)[O-] (stereo unspecified) | 7.04 µM (active) | 
52 | CCOC(=O)CSc1nc2c(c(=O)[nH]1)C(C)(CC)Cc1ccccc1-2 (stereo unspecified) | 8.2 µM (active) | 
53 | Cc1ccc(CNC(=O)Cc2ccc(-n3cccc3)cc2)cc1 | 1.98 µM (active) | 
54 | Cc1ccc(CNC(=O)c2cccc3c2C(=O)c2ccc(N4CCC(C)CC4)cc2S3(=O)=O)cc1 |  | -0.215
55 | CC(C)N1CCc2c(sc(NC(=O)c3ccc(S(=O)(=O)N4CCOCC4)cc3)c2C#N)C1 | 8.2 µM (active) | 
56 | COc1ccc(C2=CC(c3ccc(N(C)C)cc3)n3nnnc3N2)cc1 (stereo unspecified) | 23.1 µM (active) | 
